This is an account of results in the supplement of paper PMC10732440.

± gives the standard deviation of the averaged measurements.

This assay deals with Caenorhabditis elegans N2 infected with Nematocida parisii ERTm1. The experiment in a line: progeny production relative to DMSO uninfected control; higher = more progeny despite microsporidia infection (inhibition of infection with low host toxicity). The following applies: infection time 6 days. The procedure, abridged:
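Bleach-synchronised wild-type C. elegans L1 larvae (100 per well) were placed in 96-well plates with K-medium, E. coli OP50 and 15,000 N. parisii spores/μL, with compound pinned to 100 μM or 40 μM in 1% DMSO. Plates were shaken at 21°C for 6 days; worms were then Rose Bengal-stained, flatbed-scanned and counted with WorMachine, each compound and dose tested three times. Progeny production is given as a percentage of the spore-free vehicle control, averaged across replicates.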

With `Cc1ncc([N+](=O)[O-])n1CC(O)CN1CCOCC1` (centres undefined), the progeny production was determined as 9.17 ± 4.5% (40 µM) and 12.3 ± 8.3% (100 µM).

As to `CC(C)(C)c1ccc(Oc2ccc(N)cc2)cc1`, the progeny production was found to be 3.17 ± 1.1% (40 µM) and 11.1 ± 5.3% (100 µM).

Turning to `Fc1ccc2c(/C=C/c3cccnc3)c[nH]c2c1`, the progeny production runs as follows: (40 µM) 3.47 ± 0.88%; (100 µM) 19.9 ± 9%. As to `Nc1ccc2oc(=O)ccc2c1I`, the progeny production reads like this: (40 µM) 3.87 ± 2.3%; (100 µM) 7.24 ± 3.6%. In the case of `CCc1cc(CCC(=O)Nc2ccccc2O)c(O)nc1C`, the progeny production was found to be 4.5 ± 1.7% (40 µM) and 9.45 ± 3.1% (100 µM).

Turning to `O=C(O)c1cc(-c2ccccc2)nc2ccccc12`, the progeny production was 6.15 ± 0.79% (40 µM) and 6.83 ± 4.5% (100 µM). For the compound `NC(=O)c1ccc(I)c([N+](=O)[O-])c1`, the progeny production reads like this: (40 µM) 1.54 ± 0.63%; (100 µM) 10 ± 2.6%. With `CCOC(=O)/C=C/[C@H](C[C@@H]1CCNC1=O)NC(=O)[C@H](CC)n1cccc(NC(=O)c2cc(C)on2)c1=O`, the progeny production runs as follows: (40 µM) 4.38 ± 3.6%; (100 µM) 8.98 ± 7.5%. Consider `COC(=O)Nc1nc2c(C)cccc2[nH]1`, for which the progeny production was 13.8 ± 1.7% (40 µM) and 78.2 ± 11% (100 µM). Turning to `COc1ccccc1NC(=O)c1ccccc1Sc1ccc([N+](=O)[O-])cc1`, the progeny production was found to be 6.65 ± 3.2% (40 µM) and 14.7 ± 2.9% (100 µM). Take `Nc1nc2c(ncn2/C=C2/CC2(CO)CO)c(=O)[nH]1`: the progeny production runs as follows: (40 µM) 3.83 ± 2.6%; (100 µM) 11.8 ± 3.7%. For `Clc1cc(Cl)c2c(c1)CCc1ccccc1C2n1ccnc1` (centres undefined), under “40 µM”, the progeny production came to 7.16 ± 0.49%.

Take `CC[C@H]1OC(=O)[C@H](C)[C@@H](O[C@H]2C[C@@](C)(OC)[C@@H](O)[C@H](C)O2)[C@H](C)[C@@H](O[C@@H]2O[C@H](C)C[C@H](N(C)C)[C@H]2O)[C@](C)(O)C[C@@H](C)C(=O)[C@H](C)[C@@H](O)[C@]1(C)O`: the progeny production (40 µM) is 3.49 ± 0.53%. Turning to `[N-]=[N+]=N[C@H]1C[C@H](n2ccc(=O)[nH]c2=O)O[C@@H]1CO`, the progeny production runs as follows: (40 µM) 4.8 ± 1.5%; (100 µM) 11.5 ± 5.3%. For the compound `COc1cc(NCc2ccc3nc(N)nc(N)c3c2C)cc(OC)c1OC`, the progeny production (40 µM) stood at 2.11 ± 0.79%. In the case of `CN1c2ccc(Cl)cc2N(c2ccccc2)C(=O)c2cn(Cc3ccc(CN4CCOCC4)cc3)nc21`, the progeny production is, setting by setting: (40 µM) 5.41 ± 0.76%; (100 µM) 6.28 ± 3%.

Take `Cc1cc(CCOc2c(C)cc(-c3nnn(C)n3)cc2C)on1`: the progeny production reads like this: (40 µM) 4.64 ± 1.1%; (100 µM) 8.74 ± 2.1%. Consider `O=C1NC(=S)N/C1=C\c1cc(Br)cc(Br)c1O`, for which the progeny production runs as follows: (40 µM) 6.18 ± 0.84%; (100 µM) 10.2 ± 8.1%. Take `c1ccc(Cn2c(-c3ccccn3)nc3ccccc32)cc1`: the progeny production turned out to be 3.12 ± 1.9% (40 µM) and 4.55 ± 2.1% (100 µM).

Where the note is “40 µM”, `Cc1cc(NS(=O)(=O)c2ccc(-c3ccc(F)cc3F)cc2)no1` displayed a progeny production of 4.39 ± 1.9%. The compound `O=c1cc(OCc2ccccc2)ccn1Cc1ccccc1` returned a progeny production (40 µM) of 5.55 ± 1.6% and a progeny production (100 µM) of 13.9 ± 13%.

With `CCc1c(O)nc2ccc(F)cc2c1OCC1CCC1`, the progeny production reads like this: (40 µM) 6.76 ± 3.3%; (100 µM) 16.2 ± 9.1%. For `Cc1cccc(C)c1C(=O)Nc1nc(-c2ccccn2)cc2ccccc12`, the progeny production is, setting by setting: (40 µM) 4.99 ± 2.4%; (100 µM) 6.64 ± 4.7%. Take `Fc1ccc(-n2cc(Cn3c(-c4cccc(F)c4)nc4ccccc43)nn2)cc1`: the progeny production (40 µM) worked out at 3.69 ± 0.39%.

For the compound `CCCCC(CC)CNC(=N)NC(=N)NCCCCCCNC(=N)NC(=N)NCC(CC)CCCC` (centres undefined), the progeny production runs as follows: (40 µM) 5.25 ± 0.29%; (100 µM) 24.3 ± 32%. Consider `Oc1c(C(Nc2ccccn2)c2ccccc2)ccc2cccnc12` (centres undefined), for which the progeny production stood at 8.66 ± 7.6% (40 µM) and 9.12 ± 7.2% (100 µM). For `O=C(NC(=O)N1CCCc2ccccc21)c1cccc(Cl)c1`, the progeny production by setting is: (40 µM) 2.7 ± 0.83%; (100 µM) 19.9 ± 14%. In the case of `CCC(C)n1ncn(-c2ccc(N3CCN(c4ccc(OCC5COC(Cn6cncn6)(c6ccc(Cl)cc6Cl)O5)cc4)CC3)cc2)c1=O` (centres undefined), the progeny production was determined as 4.85 ± 1.2% (40 µM) and 22.8 ± 5.2% (100 µM). Consider `CCOCc1nc2c(N)nc3ccccc3c2n1CC(C)(C)O`, for which the progeny production worked out at 3.75 ± 1.7% (40 µM) and 14.8 ± 5.8% (100 µM). The compound `COc1cc(C)c2c(Oc3cccc(C(F)(F)F)c3)c(OC)cc(NC(C)CCCN)c2n1` (centres undefined) showed a progeny production (40 µM) of 4.23 ± 1%.

In the case of `CCCc1ccc(-c2cc3cn([C@H]4C[C@H](O)[C@@H](CO)O4)c(=O)nc3o2)cc1`, the progeny production runs as follows: (40 µM) 3.62 ± 2.5%; (100 µM) 11 ± 5.5%.

Take `O=C(NNC(=S)Nc1ccc(Cl)cc1)c1ccncc1`: the progeny production runs as follows: (40 µM) 2.76 ± 1.4%; (100 µM) 18.4 ± 12%. The compound `O=C(CP(=O)(O)O)NCCc1cccc(Oc2ccccc2)c1` registered a progeny production (40 µM) of 4.04 ± 0.94%. The same measure, in the same setting: next, `Cc1cc(-c2ccccc2)c(C(=O)C(=O)Nc2ccc(N3CCN(c4ncc(F)cn4)CC3)cc2)n1C`: 2.94 ± 0.74%. For `CC(=O)N[C@H](C)C(=O)N[C@H](Cc1ccccc1)C(=O)O`, the progeny production (40 µM) came to 9.08 ± 7.2% and the progeny production (100 µM) was found to be 10 ± 3.2%. Regarding `NCCCc1ccccc1C(=O)Nc1ncc([N+](=O)O)s1`, the progeny production (40 µM) worked out at 3.03 ± 1.9% and the progeny production (100 µM) amounted to 25.2 ± 31%. On to `Nc1nc(-c2ccccc2)nc2c1ncn2[C@@H]1O[C@H](COS(=O)(=O)NC(=O)c2ccccc2O)[C@@H](O)[C@H]1O`, for which the progeny production is, setting by setting: (40 µM) 6.94 ± 2.3%; (100 µM) 6.74 ± 3.1%. With `COc1ccc2sc3c(c2c1)NC(C)CNC3=O` (centres undefined), the progeny production was 7.35 ± 2.7% (40 µM) and 29.9 ± 22% (100 µM). Consider `O=C(O)[C@H]1C2CCC(CC2)[C@@H]1Nc1nc(-c2c[nH]c3ncc(F)cc23)ncc1F`, for which the progeny production stood at 8.03 ± 4.7% (40 µM) and 14.2 ± 12% (100 µM). Consider `CCc1nc2ccc(Cl)cn2c1C(=O)NCc1ccc(N2CCC(c3ccc(OC(F)(F)F)cc3)CC2)cc1`, for which the progeny production (40 µM) is 4.78 ± 2.6% and the progeny production (100 µM) is 6.24 ± 4.5%. Taken in the same sequence, the figures for `Cc1onc(-c2ccccc2)c1-c1ccc(S(N)(=O)=O)cc1` were 3.75 ± 1.8% and 7.71 ± 5.3%. For the compound `Cc1cc(C2CCCCC2)n(O)c(=O)c1`, the progeny production reads like this: (40 µM) 5.34 ± 2.3%; (100 µM) 33 ± 36%. As for `Cc1c(CN(C)C(=O)/C=C/c2cnc3c(c2)C(C)(C)C(=O)N3)oc2ccccc12`, the progeny production was determined as 6.13 ± 3.2% (40 µM) and 20.6 ± 20% (100 µM). For the compound `CCCCc1ccc(S(=O)(=O)Nc2cc(C)on2)cc1`, the progeny production reads like this: (40 µM) 7.98 ± 1.1%; (100 µM) 25 ± 22%.

For the compound `NS(=O)(=O)c1ccc(NC(=O)NC(c2ccccc2)c2ccccc2)cc1`, the progeny production runs as follows: (40 µM) 6.18 ± 1.6%; (100 µM) 16.9 ± 14%. Regarding `O=C(O)COc1cccc2c1CC[C@](O)(COC(=O)N(c1ccccc1)c1ccccc1)C2`, the progeny production by setting is: (40 µM) 4.24 ± 0.25%; (100 µM) 15.6 ± 8.1%.
